# Values joined by “and” are separate entries in the source; they are usually repeats but may differ in a detail not shown here. Identical values can stand only once. The whole screen tested about 220,000 compounds, of which about 5,700 (2.6%) were called active. Another 18% or so got no clear call; they are omitted. Calls follow the shape of the dose curve; as a rule, active = well fitted inhibition curve with a large enough effect; inconclusive = small, poorly fitted or top-dose-only effect; inactive = no such curve, though single readings can be large or run the other way. What follows is part of a selection rich in actives, with near analogues and random picks from the rest. Entries that show only a call come without a potency.
# Target: Lysine-specific demethylase 5B (Homo sapiens) (UniProt Q9UGL1)
# Assay: Primary screen for KDM5B Histone Demethylases FDH-coupled qHTS; also: nearly all actives have a fitted effect of over 70% in size
# Settings: FDH-coupled NADH fluorescence (FDH is formaldehyde dehydrogenase); series mostly up to 57.7 µM
# How it was run: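 qHTS format, multiple compound concentrations. Buffer 50 mM HEPES pH 7.5/0.01% Tween-20; 200 nM KDM5BΔAP final; 10 min compound preincubation; substrate-mix levels 12.5 µM peptide, 25 µM α-KG, 0.25 mM NAD⁺; 30 min RT; ΔRFU.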
# Potency is read from the fitted curve at half-maximal effect.
# Chain of Lysine-specific demethylase 5B (Homo sapiens) (Q9UGL1 whole entry, looked up): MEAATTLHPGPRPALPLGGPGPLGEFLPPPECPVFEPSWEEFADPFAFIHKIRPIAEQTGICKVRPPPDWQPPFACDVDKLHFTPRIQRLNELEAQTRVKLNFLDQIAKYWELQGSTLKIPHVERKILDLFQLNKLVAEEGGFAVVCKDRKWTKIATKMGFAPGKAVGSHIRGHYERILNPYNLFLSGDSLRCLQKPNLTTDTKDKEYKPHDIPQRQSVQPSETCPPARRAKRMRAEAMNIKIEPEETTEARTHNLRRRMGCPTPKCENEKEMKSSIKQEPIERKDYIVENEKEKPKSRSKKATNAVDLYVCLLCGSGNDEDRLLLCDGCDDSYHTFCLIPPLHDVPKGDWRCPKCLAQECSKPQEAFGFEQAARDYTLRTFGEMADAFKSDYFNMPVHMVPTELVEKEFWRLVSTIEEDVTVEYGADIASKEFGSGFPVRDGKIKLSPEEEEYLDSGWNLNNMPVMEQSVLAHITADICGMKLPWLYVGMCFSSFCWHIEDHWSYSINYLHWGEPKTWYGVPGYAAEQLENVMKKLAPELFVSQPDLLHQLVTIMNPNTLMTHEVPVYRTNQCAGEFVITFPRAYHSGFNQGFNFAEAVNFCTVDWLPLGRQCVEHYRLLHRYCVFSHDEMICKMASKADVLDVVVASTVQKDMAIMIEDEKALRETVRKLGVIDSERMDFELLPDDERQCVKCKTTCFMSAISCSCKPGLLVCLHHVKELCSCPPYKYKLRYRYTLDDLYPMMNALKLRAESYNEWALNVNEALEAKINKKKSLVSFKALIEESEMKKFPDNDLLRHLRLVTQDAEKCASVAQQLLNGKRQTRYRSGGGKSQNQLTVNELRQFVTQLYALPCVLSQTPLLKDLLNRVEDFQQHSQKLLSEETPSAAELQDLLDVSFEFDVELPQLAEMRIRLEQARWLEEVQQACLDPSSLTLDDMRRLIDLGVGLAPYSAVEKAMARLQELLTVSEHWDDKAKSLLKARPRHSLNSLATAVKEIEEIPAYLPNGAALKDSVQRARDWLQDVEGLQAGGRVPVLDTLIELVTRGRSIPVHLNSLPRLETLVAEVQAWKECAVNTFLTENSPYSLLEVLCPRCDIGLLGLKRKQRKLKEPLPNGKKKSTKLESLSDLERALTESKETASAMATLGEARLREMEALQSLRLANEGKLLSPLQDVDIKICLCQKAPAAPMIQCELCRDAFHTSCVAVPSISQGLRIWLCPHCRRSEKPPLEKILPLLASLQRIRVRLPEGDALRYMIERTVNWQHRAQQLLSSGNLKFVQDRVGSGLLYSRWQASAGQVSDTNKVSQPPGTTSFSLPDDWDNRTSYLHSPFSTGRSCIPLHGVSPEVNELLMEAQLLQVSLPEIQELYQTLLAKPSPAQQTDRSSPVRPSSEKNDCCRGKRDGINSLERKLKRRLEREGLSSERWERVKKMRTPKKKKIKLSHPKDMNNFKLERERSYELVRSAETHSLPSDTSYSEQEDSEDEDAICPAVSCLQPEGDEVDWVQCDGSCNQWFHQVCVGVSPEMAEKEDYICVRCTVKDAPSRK
row,Structure (SMILES),Potency
1,O=C1c2cc(N3CCOCC3)nc(-c3cccnc3)c2CN1C1COC1,31.6 µM (active)
2,COc1ccccc1C(=O)N1CCC2(CC1)CC(=O)c1ccccc1O2,31.6 µM (active)
3,CC(=O)Nc1cccc(-c2nnc3n2CCCC3)c1,inactive
4,FC(F)(F)c1ccc(CCNC(=S)NC2CC2)cc1,inactive
5,NC(=O)c1ccc(OC2CCN(C(=O)CCc3ccccc3)C2)nc1 (stereo not drawn),inactive
6,CN(CC(=O)NCCN1CCOCC1)S(=O)(=O)c1ccc(F)cc1,inactive
7,Cc1cccc(-c2cnc3n[nH]c(-c4ccc5c(c4)OCO5)c3n2)c1,inactive
8,Cc1cccc(NC(=O)CSCC(=O)Nc2nnc(C3CC3)s2)c1,inactive
9,CC(C)c1ccc(/C=C(/C#N)c2nc3ccccc3[nH]2)cc1,inactive
10,Cc1cc(C)c(OCC(=O)Nc2ccc(NC(=O)c3ccco3)cc2)c(Br)c1,inactive
11,CCOc1cccc2cc(-c3cc(=O)oc4cc(OC(=O)N5CCOCC5)ccc34)c(=O)oc12,inactive
12,CC(=O)Nc1ccc(SCC(=O)N(Cc2nc3ccccc3c(=O)[nH]2)CC2CCCO2)cc1 (stereo not drawn),inactive
13,COc1ccccc1CN1CC[C@@H](CO)N(C)c2ncccc2C1,31.6 µM (active)
14,COc1ccc(OC)c(C2C(C#N)=C(N)Oc3cc(O)ccc32)c1 (stereo not drawn),inactive
15,O=C(O)Cn1ccc2cc(OCCc3cccc(-c4cccnc4)c3)cnc21,35.5 µM (active)
16,O=[N+]([O-])c1ccccc1CN1C[C@H](O)C[C@H]1c1nc(-c2ccc(F)cc2)no1,25.1 µM (active)
17,COC[C@]1(O)CCN(C(=O)c2ccccc2C(F)(F)F)CC1(C)C,inactive
18,CCC(C)C(NC(=O)NCc1ccc(C)cc1)C(=O)O (stereo not drawn),inactive
19,CCc1ccc(C(=O)C(C)Sc2nc3ccccc3c(=O)n2CCC(=O)OC)cc1 (stereo not drawn),inactive
20,CCCn1c(NC(=O)CCOc2ccccc2)nc2ccccc21,inactive
21,Cc1cn2nc(C(=O)NCc3ccc(F)cc3)cc2c(N2CCCC2)n1,25.1 µM (active)
22,CC(C)NC(=O)Cc1cccs1,inactive
23,Cn1c(=O)[nH]c(=O)c2c1ncn2CC(O)c1ccccc1 (stereo not drawn),inactive
24,Cc1cc(C(=O)NCCc2ccc(Cl)cc2)c(C)o1,inactive
25,Cc1cc(C)c(NC(=O)CN(C)Cc2coc(-c3ccccc3)n2)c(C)c1,inactive
26,COc1ccc(-c2noc([C@@H]3CCCN3C(=O)CCCc3ccccc3)n2)cc1OC,inactive

row,Structure (SMILES),Potency
1,N#Cc1nc(C2CC2)oc1N1CCN(Cc2c(F)cccc2Cl)CC1,inactive
2,O=C(CCc1cccs1)N(CC1CCOC1)C1CC1 (stereo not drawn),inactive
3,Cc1nn(-c2ncnc3nc[nH]c23)c2c1C(c1ccc(F)cc1F)CC(=O)N2 (stereo not drawn),inactive
4,O=[S+]([O-])(Nc1cccnc1)c1ccc2c(c1)OCCN(Cc1cscn1)C2,35.5 µM (active)
5,Cc1ccc(NC(=O)N2CCC(OC3CCN(S(C)(=O)=O)CC3)CC2)cc1F,inactive
6,Cc1cc2c(s1)CCCCCCCCCC/C2=N\Nc1ccc([N+](=O)[O-])cc1,inactive
7,Cc1ccc(CNC(=O)c2c(O)nc3c(C)cccn3c2=O)cc1,inactive
8,O=C(CCNc1c(-c2ccc(F)cc2)nc2cnccn12)Nc1ccc2c(c1)OCO2,25.1 µM (active)
9,CCCN1C(=O)Cc2cc(C(=O)NC3CC3)ccc21,inactive
10,O=C(NC1CC1)c1ccc2c(c1)C1(CCN(CC3CC3)C1)CN2Cc1ccccc1 (stereo not drawn),31.6 µM (active)
11,CCN(CC)c1nc2ccccc2nc1C(=O)Nc1ccccc1C,inactive
12,COC1CN(c2cccc(F)c2)C12CCN(C1CCOCC1)CC2 (stereo not drawn),inactive
13,CC1(C)C/C(=N/Nc2ccc([N+](=O)[O-])cc2[N+](=O)[O-])C(C)(C)O1,inactive
14,CC1CCCN(CC(=O)Nc2oc3ccccc3c(=O)c2-c2ccc(F)cc2)C1 (stereo not drawn),inactive
15,O=C(Nc1cccc(Cl)c1)N1CCN(c2cc(=O)n3nc(-c4ccco4)sc3n2)CC1,inactive
16,CC1CCN(C(=O)C[C@@H]2c3nc(NC(=O)c4ccnc(Cl)c4)sc3C[C@@H]3[C@](C)(CO)[C@H](O)CC[C@]32C)CC1,inactive
17,CC(C)c1nccn1CCCNc1nc(-c2ccncc2)nc2c1cnn2C,22.4 µM (active)
18,CN1CCN(Cc2ccc(Nc3ncc(-c4cccnc4)c4c3OCC4)cc2)CC1,inactive
19,CCCCc1ccc(C(=O)NCc2cccnc2)cc1,inactive
20,COc1ccc(CNc2nc(-c3ccc(Cl)cc3)nn2S(=O)(=O)c2ccc(C)cc2)cc1,inactive
21,O=C(CSc1ncccn1)c1ccc(F)cc1,inactive
22,CN(C)CCN(C)c1ccc(-c2nc(-c3ccccc3F)no2)cn1,28.2 µM (active)
23,Cc1ccc(-c2nc(N3CCOCC3)cc3c2CN(Cc2cnn(C)c2)C3=O)cn1,35.5 µM (active)
24,Cc1cc(C)c2nc(SCC(=O)NC(=O)NC(C)(C)C)cc(C)c2c1,inactive
25,CONC(=O)Cc1ccc(OC)cc1,inactive
26,NC(Cc1ccccc1)(Cc1ccccc1)C(=O)O,inactive

row,Structure (SMILES),Potency
1,CCOC(=O)C1=C(N)Oc2c(oc(CO)cc2=O)C1c1ccccc1C(F)(F)F (stereo not drawn),inactive
2,CCCCS(=O)CC(O)CCl (stereo not drawn),inactive
3,Cc1cccc(C)c1-c1nc(C(=O)N2CCN(c3ncccn3)CC2)n2ccccc12,31.6 µM (active) and 28.2 µM (active)
4,Cc1ccc(C)c(-c2cc3c(=O)n(CCNC(=O)c4ccncc4)ccn3n2)c1,inactive
5,CCOC(=O)COn1c(=O)c(-c2ccc(OCC)cc2)[n+]([O-])c2ccccc21,inactive
6,CCc1ccc(C(=O)Nc2ccccc2O)o1,inactive
7,COc1cccc(C(=O)Oc2ccc(C)cc2C(=O)/C=C/c2ccc(F)cc2)c1,inactive
8,CC(C)c1nc(CNC(=O)c2ccc(N(C)C)nc2)no1,inactive
9,CCS(=O)(=O)N1CC(=O)N(Cc2ccccc2Cl)C(C)(C(=O)NCc2ccccc2OC)C1 (stereo not drawn),inactive
10,CSc1ccc(CN(C)S(=O)(=O)c2ccc3c(c2)OCCCO3)cc1,inactive
11,O=C(CSc1nccn1Cc1ccc(F)cc1)NCc1ccccc1,inactive
12,CN(C)C[C@@H]1CN(S(C)(=O)=O)C[C@H]1NC(=O)c1nn(C)c2ccccc12,28.2 µM (active)
13,COc1ccc(CNC(=O)N[C@@H]2CN(c3ccncn3)C[C@H]2CN(C)C)cc1,inactive
14,CCC(CC)NC(=O)c1ccc(-c2nnc3ccc(NC(=O)C4CCC4)cn23)cc1,10 µM (active)
15,CCOC(=O)C(C)Oc1cccn2c(=O)c(-c3cc(C)n(-c4cccc(F)c4)n3)c(C)nc12 (stereo not drawn),25.1 µM (active)
16,c1cc(-c2nc3ccncc3[nH]2)ccn1,126 µM (active) and 31.6 µM (active)
17,COc1ccc2nc(NC(=O)Nc3ccc(C)cc3)sc2c1,inactive
18,CN(Cc1nnc(-c2ccc(Br)s2)o1)C1CCCC1,inactive
19,CCN1CCN(C(=O)Cn2nc(C)c3sc(-c4ccccc4)nc3c2=O)CC1,22.4 µM (active)
20,CN(C)Cc1cn2c(=O)n(C)cc(-c3cccc(OCc4ccccc4)c3)c2n1,inactive
21,Cc1nc2ccc(C(=O)NCCCOCC3CC3)cc2nc1C,inactive
22,Cc1n[nH]c(C)c1CCC(=O)N[C@@H]1CN(S(C)(=O)=O)C[C@H]1CN(C)C,inactive
23,COc1ccc(-c2nc(CN3CCCC3c3nnc4ccccn34)co2)cc1 (stereo not drawn),inactive
24,O=C(c1ccccc1F)N1CCC2(CC1)C(=O)Nc1ccccc12,inactive
25,COc1ccc(C(=O)N[C@H](c2cnn(C)c2)C2CC(O)C2)c(F)c1F (stereo partly drawn),inactive
26,CCCOc1ccccc1C(=O)N1CCC2(CC1)[C@H](O)C[C@@H]2OCCN,inactive

row,Structure (SMILES),Potency
1,CN(C)c1ccc(C(=O)N[C@H]2C[C@H]3C(=O)NC[C@@H](CCC(=O)N4CCCCC4)N3C2)cc1,inactive
2,O=C(NCc1ccccc1)N1CCN2C(=O)NC[C@H]2C1,inactive
3,COc1ccc(CNC(=O)c2cc3c(s2)CN(C2CC2)C3)cc1OC,11.2 µM (active)
4,Cc1ccc(NC(=O)CN(C)C(=O)c2nc(-c3ccccc3)oc2C)cc1,inactive
5,COC(=O)[C@@H]1C[C@@H](NC(=O)c2ccc(-c3nnn(C)n3)cc2)CN1C,inactive
6,Cc1cc2ccccc2n1CCNC(=O)c1ccc(F)cc1,inactive
7,CNC(=O)c1cccc(-c2cnc3[nH]cc(CC(=O)NCc4cccc(F)c4)c3c2)c1,inactive
8,CC(C)n1ncc2cc(C(=O)N3CCCCc4ccccc43)cnc21,inactive
9,N#CC1(NC(=O)COC(=O)CCN=C2NS(=O)(=O)c3ccccc32)CCCCC1,inactive
10,CCOc1ccc(C2C(C#N)=C(N)N(N(C)C)C3=C2C(=O)CCC3)cc1 (stereo not drawn),inactive
11,O=C(COc1ccccc1)Nc1ccc2c(=O)c3ccccc3oc2c1,inactive
12,COc1ccc(CC(=O)NC2CCN(c3cc(-c4ccccc4)[nH]n3)CC2)cc1,inactive
13,O=C(CCc1ccccc1)NCCn1cccc1-c1nc(-c2ccc3c(c2)OCO3)no1,31.6 µM (active)
14,C/C=C/c1ccc(OCC(=O)N2CCN(S(=O)(=O)c3ccccc3)CC2)c(OC)c1,inactive
15,N#Cc1cccnc1-c1cccc(C(=O)O)c1,inactive
16,Cc1ccc2c(=O)cc(C(=O)N(Cc3ccc(Cl)cc3)C3CCS(=O)(=O)C3)oc2c1C (stereo not drawn),inactive
17,CC(OC(=O)CCCc1c[nH]c2ccccc12)C(=O)NC(N)=O (stereo not drawn),inactive
18,O=C1Nc2ccccc2CC12CCN(CC1CC1)C2 (stereo not drawn),inactive
19,CC(C(=O)N1CCc2ccccc21)N(C)CC(=O)Nc1ccc(F)cc1 (stereo not drawn),inactive
20,O=C(NC1CCN(c2cc(-c3ccccc3)[nH]n2)CC1)c1cccs1,inactive
21,O=C(Cc1cccc(F)c1)NC1CCC(c2ccccc2)CC1 (stereo not drawn),inactive
22,OCc1cccc(-c2cc(C3=CCOCC3)c3cncn3c2)c1,31.6 µM (active)
23,COc1ccc(-c2nc(C(C)C)nc3c2CN(C(=O)c2ccccc2F)CC3)cc1,inactive
24,Cc1cc(C)c(NC(=O)COc2ccc(C(=O)Nn3c(C)ccc3C)cc2)c(C)c1,inactive
25,N#CCCN1CCN(C(=O)c2cn3ccnc(-c4ccc(F)cc4)c3n2)CC1,inactive

# From PubChem BioAssay AID1347165 (National Center for Advancing Translational Sciences (NCATS), 2019)
